Hits are enriched below; roughly 2.3% of the tested compounds scored in any of these assays.
ADAM10 inh = inhibits human ADAM10; inhibition, % at 7 µM; AID 720582; 370,000 tested, 0.62% active; recombinant ADAM10, EDANS/DABCYL FRET peptide cleavage, 3 h; O14672;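 active = inhibition above a per-campaign cutoff equal to the mean of compounds falling between control-based bounds plus 3 SD, cut at about 20% in these data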;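 note: 0% = DMSO wells while the 100% control is not disclosed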
ADAM17 inh = ADAM17 inhibition, QFRET primary screen; recombinant ADAM17, EDANS/DABCYL FRET peptide cleavage; 370,000 tested, 0.83% active; inhibition, % at 6.95 µM;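 active = inhibition above the mean of compounds lying between control limits plus 3 SD, set per campaign, cut at about 8.5% in these data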;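 note: 0% = DMSO-only wells as the low control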
Target sequence (P78536 215-824 limits assumed): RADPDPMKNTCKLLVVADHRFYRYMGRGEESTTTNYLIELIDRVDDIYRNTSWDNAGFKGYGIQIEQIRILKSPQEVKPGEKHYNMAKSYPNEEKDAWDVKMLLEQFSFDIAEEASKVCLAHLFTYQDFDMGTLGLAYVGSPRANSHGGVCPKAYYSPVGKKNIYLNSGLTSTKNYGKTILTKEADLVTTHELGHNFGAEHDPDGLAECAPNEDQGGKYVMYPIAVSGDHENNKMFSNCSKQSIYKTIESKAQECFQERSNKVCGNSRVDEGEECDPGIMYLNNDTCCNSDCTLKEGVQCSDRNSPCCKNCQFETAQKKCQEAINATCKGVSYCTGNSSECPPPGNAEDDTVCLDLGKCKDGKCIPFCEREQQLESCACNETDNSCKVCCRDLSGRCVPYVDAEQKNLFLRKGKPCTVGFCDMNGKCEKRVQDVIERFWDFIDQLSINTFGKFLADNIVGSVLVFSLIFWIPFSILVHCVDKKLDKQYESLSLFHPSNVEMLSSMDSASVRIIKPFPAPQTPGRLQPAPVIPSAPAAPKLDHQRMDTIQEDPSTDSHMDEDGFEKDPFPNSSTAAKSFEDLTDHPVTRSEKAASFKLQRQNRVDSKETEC
V-ATPase pHluor = yeast V-ATPase proton transport regulation by pHLuorin | S. cerevisiae, pHLuorin cytosolic pH fluorescence | 350,000 tested, 0.37% active | AID 504577 | response, % at 10 µM; in the data active = response mostly above about 7.3%, no sharp cut-off; inactive = mostly below about 5.4%; note: actives read high
proKLK7 act = activates the human kallikrein-7 zymogen; 370,000 tested, 0.9% active; P49862; AID 652039; activation, % at 7 µM; purified proKLK7, EDANS-DABCYL substrate fluorescence; 100% is mature enzyme control, 0% vehicle;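 active = activation above the mean of all tested compounds plus 3 SD, computed per campaign excluding outliers beyond control limits, cut at about 13% in these data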
proKLK7 act conf = proKLK7 activation, confirmation; shares compounds with proKLK7 act; purified proKLK7, EDANS-DABCYL substrate fluorescence; scaled: vehicle 0, mature enzyme 100; activation, % at 7 µM; 3,200 tested, 68% active; AID 686949;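 active = activation, as change over the incubation, above the mean of all tested compounds plus 3 SD, cut at about 13% in these data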
EDANS interfere = optically interferes with EDANS-DABCYL signal, flagging KLK7 hits | EDANS-DABCYL substrate fluorescence interference, no enzyme, 4 h; solvent 0%, active enzyme control 100% | 3,200 tested, 80% active | activation, % at 7 µM | AID 686952 | shares compounds with proKLK7 act;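 active = activation above the all-compound mean plus 3 SD, ignoring values outside control-based bounds, cut at about 4.8% in these data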;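 note: value is the 4 h activation minus the activation read at time zero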
EDANS interf = EDANS fluorescence interference in dose response, no enzyme; shares compounds with proKLK7 act; EDANS-DABCYL peptide fluorescence interference; EC50, µM; 250 tested, 20% active;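 active = compounds that raise the fluorescence signal in this interference counterscreen, with EC50 at or below 10 µM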;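 note: intact quenched peptide substrate alone read at 355 nm excitation and 520 nm emission; signal is fluorescence gain from T0 to T4 after four hours at room temperature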
ADAM10 confirm = human ADAM10 inhibition, confirmation | shares compounds with ADAM10 inh | 2,100 tested, 1% active | inhibition, % at 6.95 µM | AID 743208 | ADAM10 QFRET peptide cleavage, EDANS fluorescence;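 active = inhibition above about 20% chosen separately for each screening run, limit read from the data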;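 note: 0% = DMSO wells and 100% = marimastat wells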
ADAM17 counter = inhibits human ADAM17 in ADAM10 exosite counter-screen | shares compounds with ADAM10 inh | ADAM17 QFRET peptide cleavage, EDANS fluorescence | inhibition, % at 6.95 µM | 2,100 tested, 0.5% active;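 active = mean triplicate inhibition above the solvent-only control wells' mean plus 3 SD, cut at about 12% in these data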;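 note: 0% = DMSO wells and 100% = marimastat wells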
ADAM10 ctr = inhibits human ADAM10 in ADAM17 exosite counter-screen | shares compounds with ADAM17 inh | recombinant ADAM10, EDANS/DABCYL FRET peptide cleavage, 3 h | inhibition, % at 6.95 µM | 2,900 tested, 47% active;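 active = mean inhibition over the triplicate runs exceeds the activity threshold set in the earlier primary screen, cut at about 20% in these data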;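 note: 0% = DMSO wells and 100% = marimastat wells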
ADAM17 confirm = human ADAM17 inhibition, confirmation; 2,900 tested, 65% active; shares compounds with ADAM17 inh; inhibition, % at 6.95 µM; recombinant ADAM17, EDANS/DABCYL QFRET peptide cleavage;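 active = mean inhibition across replicates above the hit cutoff set in the primary screen, cut at about 8.5% in these data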;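 note: 0% = DMSO wells and 100% = marimastat wells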
The depositor's hits bear a star; i = inactive; x = no result shown.

SMILES | ADAM10 inh | ADAM17 inh | V-ATPase pHluor | proKLK7 act | ADAM10 confirm | ADAM17 counter | others
CCOC(=O)C1=CCN(S(=O)(=O)c2ccc(C)cc2)C1c1cccc2ccccc12 (stereo not given) | 5 | 7 | x | -1 | x | x
CN1c2ccccc2-c2nc3ccccc3n2C1c1ccncc1 (stereo not given) | -139 | -53 | -4 | 1 | x | x
CCc1cccc(CC)c1NC(=O)COC(=O)CC1c2ccccc2CCN1S(=O)(=O)c1ccc(F)cc1 (stereo not given) | 23* | 14* | 2 | 1 | 2 | 0 | ADAM10 ctr=6;ADAM17 confirm=2
CCCCOc1ccccc1C1C(C(=O)OC)=CN(CC)C=C1C(=O)OC | i | i | -3 | -41 | x | x
CCc1cc(Cn2nc(-c3ccccc3)cc2C(=O)NCc2ccc(C)cc2)on1 | 29* | 9.1* | -2 | 0 | 8 | 3 | ADAM10 ctr=24*;ADAM17 confirm=13*
Cc1ccccc1CN1CCCCC(NC(=O)C2CCCC2)C1=O (stereo not given) | -9 | -3 | x | 1 | x | x
CCc1ccccc1NC(=O)CSc1nc2n[nH]c(C)c2c(=N)n1-c1ccc(OC)cc1 | 16 | 12* | -2 | 31* | x | x | proKLK7 act conf=20*;EDANS interfere=16*;EDANS interf=3.3*;ADAM10 ctr=-2;ADAM17 confirm=9.0*
CCOc1ccc(/C=C(\C)C(=O)c2c(C)cc(C)[nH]c2=O)cc1 | 20* | 7 | 0 | 28* | -2 | -1 | proKLK7 act conf=0;EDANS interfere=0
COc1ccc(CCNC(=O)CSc2nc(N)c(C#N)c(-c3cccs3)c2C#N)cc1OC | 8 | 8.9* | 1 | 22* | x | x | proKLK7 act conf=35*;EDANS interfere=41*;ADAM10 ctr=15;ADAM17 confirm=8
COCCNC(=S)N(C)[C@H]1C[C@H]2c3[nH]c4c(-c5ccccc5)cccc4c3CCN2C[C@H]1[C@H](C)O | -144 | -33 | x | 1 | x | x
Cc1cccc(NC(=O)c2ccc(NS(=O)(=O)c3cccc4cccnc34)cc2)c1 | 24* | 13* | 2 | 0 | 4 | 1 | ADAM10 ctr=24*;ADAM17 confirm=15*
COc1ccccc1CNC1CCC12CCC(c1ccccc1)CC2 (stereo not given) | -5 | -6 | x | x | x | x
CCOc1ccc(-n2c(SCC(=O)Nc3ccc(S(=O)(=O)Nc4nccs4)cc3)nnc2-c2ccc(C(C)(C)C)cc2)cc1 | 22* | 12* | x | 0 | 12 | 3 | ADAM10 ctr=40*;ADAM17 confirm=21*
CC1(C)OC(=O)C2=C(CC(CCc3ccccc3)OC2c2cccc(C(F)(F)F)c2)O1 (stereo not given) | 2 | 0 | x | -1 | x | x
O=S1(=O)N[C@@H](Cc2ccccc2)COc2cccc(NCCCN3CCOCC3)c21 | -1 | -3 | x | 0 | x | x
Oc1ccccc1C=NN1CCN(Cc2ccccc2)CC1 | 0 | 1 | x | 0 | x | x
O/N=C/c1cc(Cl)ccc1OCc1ccccc1Cl | 23* | 5 | -1 | 0 | 9 | 2
COC(=O)COc1cc(C)cc2oc(=O)c(CC(=O)OC)c(C)c12 | i | -180 | 5 | 74* | x | x | proKLK7 act conf=97*;EDANS interfere=99*
CCCC[C@H](C(=O)N(C)c1cccc(OC)c1)[C@@H](O)c1ccc(Cl)cc1 | 7 | 0 | x | 1 | x | x
Cc1cc(C)n(Cc2ccc(NC(=O)c3ccc(COc4ccccc4Br)cc3)cc2)n1 | 29* | 11* | -4 | -1 | 10 | 4 | ADAM10 ctr=17;ADAM17 confirm=12*
